Experimental findings from PubChem BioAssay (NCATS) are described below.

The structures appear in SMILES notation. “And” between values parts separate entries of the source, which are not always exact repeats. Equal values may be shown once. Values without a mark were called inactive. Results filed as inconclusive are left out. The source made the active and inactive calls. Unless noted, calls follow the shape of the dose curve; as a rule, active = well fitted curve in the direction sought with a large enough effect; inconclusive = small, poorly fitted or top-dose-only effect, or another doubt; inactive = no such curve, though single readings can be large; an effect the other way counts as inactive or inconclusive.

Test [1] in a line: qHTS to identify inhibitors of the type 1 interferon - major histocompatibility complex class I in skeletal muscle: primary screen against the NCATS LOPAC collection (AID 1347405).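 Also: lytic HiBiT luminescence reporting HLA-B protein level.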 Also: potency is read from the fitted curve at half-maximal effect. The method in brief:
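Cells: C25cl48 human myoblasts, HiBiT-tagged HLA-B*08:01, stimulated with IFN-beta 4.0 ng/ml. Compounds are titrated 1:4.3 over 7 points from 46 uM final and incubated 24 hrs; endogenous MHC class I is quantified by HiBiT lytic luminescence.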
On the technique in general: In qHTS, concentration-response curves come from the screen itself.

Test [2] is described as follows: qHTS for inhibitors of adenylyl cyclases using a fission yeast platform: a pilot screen against the NCATS LOPAC library (AID 1347410).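 Also: plate controls were DMSO vehicle for no effect and DPI positive control for full effect.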 The method in brief:
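GFP from fbp1-GFP reporter, read by Acumen laser cytometry, indicates AC inhibition in fission yeast expressing AC9, GNAS and PDE4D2. Cells grown 18 h in the dark at 30C with compounds, final up to 57 uM.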

Test [3] addresses Protein phosphatase 1D (Homo sapiens) (UniProt O15297). Description: RapidFire Mass Spectrometry qHTS Assay for Modulators of WT P53-Induced Phosphatase 1 (WIP1) (AID 1347424).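 Also: amount of dephosphorylated VEPPL-S-QETFS peptide product formed by WIP1; series mostly up to about 63 µM; plate controls were DMSO wells for no effect and GSK830371 inhibitor control at 10 µM for full effect.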 The method in brief:
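10 nM WIP1 preincubated with compounds 1 hr at room temperature in pH 7.5 Tris buffer with 30 mM MgCl2, 1 mM TCEP; 2 uM VEPPL-pS-QETFS phosphopeptide for 5 min, formic acid quench; dephosphorylated product quantified by RapidFire MS against labelled standard.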

Test [4] shares this target. Description: Rhodamine-PBP qHTS Assay for Modulators of WT P53-Induced Phosphatase 1 (WIP1) (AID 1347425). Also: % of control where 0% means no effect. The method in brief:
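Steps: enzyme with Rh-PBP sensor and compounds, room-temperature incubation of 1 hr, baseline read, addition of VEPPL-pS-QETFS (10 uM final), kinetic fluorescence reads at 525/598 nm. Activity equals final minus baseline signal.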

Test [5] has as its target Single-stranded DNA cytosine deaminase (Homo sapiens) (UniProt Q9GZX7). Nature of the test: Validation qHTS assay for inhibitors of Activation Induced Cytidine Deaminase (AID): AID signal (AID 1347429). Also: % is scaled to controls: 0 for no effect and ±100 for the full control effect. The method in brief: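 In this coupled qHTS, AID deaminates a FRET-labelled ssDNA substrate in the presence of UDG over 4 hr at room temperature. Compounds span up to 114 uM final.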

The nature of test [6]: Primary qHTS for inhibitors of La Crosse Virus (LACV) - induced cell death in SH-SY5Y cells (AID 1508616).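 Also: top concentration of the series differs between compounds; 0% = infected DMSO wells and 100% = uninfected DMSO wells; higher means more rescue of cells from virus-induced death.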 The method in brief:
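Readout was luminescence from ATPLite 1step added after a 6-day LACV infection (0.01 MOI) of SH-SY5Y cells that had received pin-transferred compound 24 hr after seeding.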

For test [7], the target named is Calcium and integrin-binding protein 1 (Homo sapiens) (UniProt Q99828). Nature of the test: Validation qHTS for Identification of Calcium Integrin Binding protein 1 (CIB1) Competitor (AID 1508618). Also: % is scaled to controls: 0 for no effect and ±100 for the full control effect. The method in brief: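 In this qHTS validation, the LOPAC set (up to 114 uM) was tested for blocking CIB1 binding to a fluorescein-tagged alphaIIb peptide, with FP detection at 480/540 nm.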
Sequence of Calcium and integrin-binding protein 1 (Homo sapiens) (Q99828 whole entry, looked up): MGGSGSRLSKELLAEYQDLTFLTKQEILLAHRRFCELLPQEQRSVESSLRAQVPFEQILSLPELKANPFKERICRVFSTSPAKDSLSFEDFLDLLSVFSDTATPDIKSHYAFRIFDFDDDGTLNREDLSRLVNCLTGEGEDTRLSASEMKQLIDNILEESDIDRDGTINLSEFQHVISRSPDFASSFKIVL

The target is the same in test [8]. Description: Primary qHTS for Identification of Calcium Integrin Binding Protein 1 (CIB1) Competitor (AID 1508620). Also: potency is read from the fitted curve at half-maximal effect. The method in brief: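 Fluorescence polarization competition: GST-tagged CIB1 (1 uM final) preincubated with compound 15 min at room temperature, then FITC-labelled alphaIIb peptide (100 nM final) added. After 15 min at room temperature, polarization read at Ex 480/Em 540.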

The nature of test [9]: Primary qHTS for small molecule stabilizers of the endoplasmic reticulum resident proteome: Secreted ER Calcium Modulated Protein (SERCaMP) assay (AID 1508630). Also: % is scaled to controls: 0 for no effect and ±100 for the full control effect. The method in brief: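 GLuc-SERCaMP-expressing SH-SY5Y cells, pretreated 16 h with compound, are challenged with thapsigargin to empty ER calcium stores; after 4 h, coelenterazine is added directly to the medium and luminescence is imaged.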

For test [10], the target named is Cytochrome P450 2D6 (Homo sapiens) (UniProt P10635). Description: Cytochrome P450 family 2 subfamily D member 6 (CYP2D6) small molecule antagonists: luciferase biochemical (cell-free) qHTS assay (AID 1645840; active = well fitted curve in the direction sought with a large enough effect in the repeat runs; an effect the other way counts as inactive or inconclusive; also: nearly all actives have a fitted effect of over 55% in size; also: potency is read from the fitted curve at half-maximal effect). The method in brief:
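P450-Glo luminescent screen: recombinant CYP2D6 enzyme–proluciferin substrate mix preincubated with compound 10 min at room temperature, then NADPH regeneration added for 1 h at room temperature. Detection reagent added for 20 min; luciferin light read as relative luminescence units.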

Test [11] deals with Cytochrome P450 2C9 (Homo sapiens) (UniProt P11712). Description: Cytochrome P450 family 2 subfamily C member 9 (CYP2C9) small molecule antagonists: luciferase biochemical (cell-free) qHTS assay (AID 1645842; active = well fitted curve in the direction sought with a large enough effect in the repeat runs; an effect the other way counts as inactive or inconclusive; also: nearly all actives have a fitted effect of over 55% in size; also: potency is read from the fitted curve at half-maximal effect). The method in brief: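 Luminescence, after 20 min with luciferin detection reagent, reflected CYP2C9 turnover during a 1 h NADPH-driven reaction at 37C. Enzyme-substrate mix contained 0.4% bovine serum albumin and was preincubated with compound 10 min at room temperature.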
Sequence of Cytochrome P450 2C9 (Homo sapiens) (P11712 whole entry, looked up): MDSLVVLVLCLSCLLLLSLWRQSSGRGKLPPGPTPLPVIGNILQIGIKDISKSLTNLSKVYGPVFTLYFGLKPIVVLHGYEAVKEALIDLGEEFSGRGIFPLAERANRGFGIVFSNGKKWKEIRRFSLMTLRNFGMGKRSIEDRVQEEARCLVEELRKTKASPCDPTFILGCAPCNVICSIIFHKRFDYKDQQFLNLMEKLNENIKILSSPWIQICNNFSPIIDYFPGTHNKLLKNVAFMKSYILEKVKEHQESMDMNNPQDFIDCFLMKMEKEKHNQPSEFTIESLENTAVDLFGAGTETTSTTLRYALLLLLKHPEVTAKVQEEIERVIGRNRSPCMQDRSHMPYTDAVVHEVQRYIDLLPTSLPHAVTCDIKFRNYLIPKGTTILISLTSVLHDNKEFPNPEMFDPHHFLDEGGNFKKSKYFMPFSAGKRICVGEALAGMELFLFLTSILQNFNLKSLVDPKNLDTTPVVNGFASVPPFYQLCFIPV

In a further test the target is Papain (Carica papaya) (UniProt P00784). Nature of the test: Primary qHTS assay for inhibitors of the protease papain (AID 1645873).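 Also: papain turnover of Z-FR-AMC read as the AMC fluorescence gain over 10 min; series mostly up to about 50 µM; % is scaled to controls: 0 for no effect and ±100 for the full control effect.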
Sequence of Papain (Carica papaya) (P00784 whole entry, looked up): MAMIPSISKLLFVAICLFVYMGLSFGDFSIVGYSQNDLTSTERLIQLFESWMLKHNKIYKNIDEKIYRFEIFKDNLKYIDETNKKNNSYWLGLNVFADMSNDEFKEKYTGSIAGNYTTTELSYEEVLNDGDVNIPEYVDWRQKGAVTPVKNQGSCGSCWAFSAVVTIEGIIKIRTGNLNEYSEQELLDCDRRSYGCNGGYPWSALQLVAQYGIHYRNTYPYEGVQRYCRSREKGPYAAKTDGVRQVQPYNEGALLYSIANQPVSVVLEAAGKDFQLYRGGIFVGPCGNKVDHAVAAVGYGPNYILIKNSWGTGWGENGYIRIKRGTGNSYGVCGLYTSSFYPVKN
Test [12] in a line: qHTS to identify inhibitors of the type 1 interferon - major histocompatibility complex class I in skeletal muscle: primary screen against the NCATS Pharmaceutical Collection (AID 1347407). The method in brief: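 Compounds […] were added to CRISPR-engineered HLA-B-HiBiT C25cl48 human myoblasts with 4.0 ng/ml IFN-beta. After 24 hrs at 37 C, cells were lysed and HiBiT luminescence measured.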

Test [13] in a line: Cell Viability qHTS for small molecule stabilizers of the endoplasmic reticulum resident proteome (AID 1508629). The following applies: cell viability counter-screen, 100 nM thapsigargin for final 4 h.
A short description of test [14]: A High-Content qHTS Against Drug Library for the Identification of Small Molecules that Inhibit DYT1 Early Onset Primary Dystonia-Associated Cell Pathology (AID 1645839; calls by dose curve; also: series mostly up to about 46 µM). The method in brief: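 Flp-In T-REx 293 cells with tetracycline-inducible EGFP-delE hTOR1A (WT EGFP-hTOR1A as reference), 800 cells/well; compound added with tetracycline, 48 h at 37 C. Fixed, permeabilized cells imaged; %pathology (punctate TorsinA) primary, cell count counterscreen.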

The nature of test [15]: Primary qHTS for inhibitors of nuclear receptor binding SET domain protein 2 (NSD2) in an isogenic RCH-ACV NSD2 p.E1099K mutant (9B) (AID 1645876). Also: nearly all actives have a fitted effect of over 70% in size. Also: potency is read from the fitted curve at half-maximal effect.
A short description of test [16]: Validation qHTS assay for inhibitors of Activation Induced Cytidine Deaminase (AID): UDG Counterscreen signal (AID 1347427). Also: 0% is about no effect. The method in brief: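 Counterscreen read of UDG activity (2 U/mL, 4/3x) in the FRET deamination format with AID (1 uM, 4/3x), DJC20/DJC23 substrates (250 nM, 4x), 4 h at room temperature. NaOH stop, fluorescence at 560 ex/665 em.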
The target in test [17] is Cytochrome P450 3A4 (Homo sapiens) (UniProt P08684). Description: Cytochrome P450 family 3 subfamily A member 4 (CYP3A4) small molecule antagonists: luciferase qHTS assay (AID 1645841; active = well fitted curve in the direction sought with a large enough effect in the repeat runs; an effect the other way counts as inactive or inconclusive; also: nearly all actives have a fitted effect of over 45% in size). The method in brief:
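P450-Glo CYP3A4 enzyme with proluciferin substrate preincubated 10 min with compound at room temperature, then NADPH regeneration 1 h. Luciferin detection reagent added for 20 min; luminescence recorded. Ketoconazole positive control.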

Test [18] addresses Calcium and integrin-binding protein 1 (Homo sapiens) (UniProt Q99828). Nature of the test: Confirmatory qHTS for Identification of Calcium Integrin Binding Protein 1 (CIB1) Competitor (AID 1508617). Also: % is scaled to controls: 0 for no effect and ±100 for the full control effect; nearly all actives have a fitted effect of over 65% in size. The method in brief: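 Binding competition between test compounds and fluorescent alphaIIb peptide for 1 uM CIB1-GST is monitored by FP at 480/540 nm. Final compound range is up to 114 uM; unlabeled peptide serves as reference competitor.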

Sequence of Single-stranded DNA cytosine deaminase (Homo sapiens) (Q9GZX7 whole entry, looked up): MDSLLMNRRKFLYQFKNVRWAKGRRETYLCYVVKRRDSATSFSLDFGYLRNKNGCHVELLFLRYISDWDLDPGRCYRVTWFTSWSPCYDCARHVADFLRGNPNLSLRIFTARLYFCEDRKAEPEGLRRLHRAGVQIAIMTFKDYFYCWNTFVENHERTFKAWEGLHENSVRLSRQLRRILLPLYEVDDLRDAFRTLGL
Sequence of Protein phosphatase 1D (Homo sapiens) (O15297 whole entry, looked up): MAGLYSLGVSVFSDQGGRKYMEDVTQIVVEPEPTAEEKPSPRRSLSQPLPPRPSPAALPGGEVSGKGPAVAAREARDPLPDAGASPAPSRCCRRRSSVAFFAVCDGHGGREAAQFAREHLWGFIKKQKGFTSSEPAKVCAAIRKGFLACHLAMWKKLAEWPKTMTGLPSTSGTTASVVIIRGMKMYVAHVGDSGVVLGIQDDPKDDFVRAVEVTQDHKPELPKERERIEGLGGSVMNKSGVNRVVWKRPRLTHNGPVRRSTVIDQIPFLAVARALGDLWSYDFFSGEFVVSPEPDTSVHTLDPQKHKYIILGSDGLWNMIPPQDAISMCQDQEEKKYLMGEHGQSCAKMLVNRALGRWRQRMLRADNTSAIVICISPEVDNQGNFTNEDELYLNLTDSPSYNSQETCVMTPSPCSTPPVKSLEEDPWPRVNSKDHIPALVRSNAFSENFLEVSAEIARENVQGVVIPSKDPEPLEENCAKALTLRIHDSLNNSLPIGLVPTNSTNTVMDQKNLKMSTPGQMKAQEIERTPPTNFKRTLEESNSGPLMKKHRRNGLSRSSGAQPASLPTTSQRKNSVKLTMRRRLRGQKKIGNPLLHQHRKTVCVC
Sequence of Cytochrome P450 2D6 (Homo sapiens) (P10635 whole entry, looked up): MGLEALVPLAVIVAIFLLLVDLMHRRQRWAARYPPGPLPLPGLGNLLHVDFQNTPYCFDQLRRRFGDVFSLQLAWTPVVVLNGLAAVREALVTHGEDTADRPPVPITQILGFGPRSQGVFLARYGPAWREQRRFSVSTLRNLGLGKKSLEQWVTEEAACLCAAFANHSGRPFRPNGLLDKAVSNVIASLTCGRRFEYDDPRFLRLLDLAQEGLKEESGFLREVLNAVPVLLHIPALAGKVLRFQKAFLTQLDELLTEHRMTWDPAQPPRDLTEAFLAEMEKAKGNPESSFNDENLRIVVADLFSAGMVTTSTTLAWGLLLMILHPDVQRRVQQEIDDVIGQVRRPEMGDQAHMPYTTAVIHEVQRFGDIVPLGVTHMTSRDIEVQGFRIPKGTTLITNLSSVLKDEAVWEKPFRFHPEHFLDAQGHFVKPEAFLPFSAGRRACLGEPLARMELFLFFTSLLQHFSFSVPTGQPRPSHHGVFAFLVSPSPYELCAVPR
Sequence of Cytochrome P450 3A4 (Homo sapiens) (P08684 whole entry, looked up): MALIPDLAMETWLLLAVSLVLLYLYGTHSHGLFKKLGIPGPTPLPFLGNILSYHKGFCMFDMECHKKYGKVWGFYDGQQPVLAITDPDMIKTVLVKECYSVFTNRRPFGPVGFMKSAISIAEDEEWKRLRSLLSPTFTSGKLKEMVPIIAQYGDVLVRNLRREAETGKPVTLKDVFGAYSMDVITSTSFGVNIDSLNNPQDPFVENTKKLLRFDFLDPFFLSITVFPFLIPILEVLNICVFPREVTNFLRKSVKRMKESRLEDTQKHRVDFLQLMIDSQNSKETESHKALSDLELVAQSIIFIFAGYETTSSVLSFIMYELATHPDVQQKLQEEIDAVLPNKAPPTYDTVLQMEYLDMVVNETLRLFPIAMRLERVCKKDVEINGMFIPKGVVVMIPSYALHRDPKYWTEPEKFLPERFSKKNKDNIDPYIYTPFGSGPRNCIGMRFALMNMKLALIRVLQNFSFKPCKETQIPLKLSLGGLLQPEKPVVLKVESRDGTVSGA

In the case of `NC(N)=N/N=C/c1c(Cl)cccc1Cl`, the Potency result in test [1], in test [3], in [5], in test [6], in test [8] and in [9] was “inactive” throughout. Moreover, the Potency result (in test [11]; with Papain (Carica papaya)) was “inactive” in each case. Also, the result in test [2], in [4] and in [7] was inactive. In test [10], the Potency is 9.77 µM (active).
With `O=C(O)CN(CCN(CC(=O)O)CC(=O)O)CCN(CC(=O)O)CC(=O)O`, the Potency entry in [1], in test [12], in [5], in test [6], in [8] and in [9] was “inactive” in each case. Further, the Potency entry (in test [14]; in test [10]; in test [11]; with Papain (Carica papaya); in test [15]) was “inactive” in each case. Further, the result in [2], in test [4] and in test [7] was inactive. Moreover, the max response in test [13] is 25%.
As for `CN(C)[C@@H]1C(=O)C(C(N)=O)=C(O)[C@@]2(O)C(=O)C3=C(O)c4c(O)ccc(Cl)c4[C@@H](O)[C@H]3C[C@@H]12`, the Potency entry in [1], in test [3], in test [5], in test [6], in test [8] and in [9] was “inactive” each time. Moreover, the Potency entry in test [10] was “inactive”. Moreover, the call in [2], in test [4], in test [16], in [7] and in test [17] was inactive.
With `C=CCc1ccccc1OCC(O)CNC(C)C` (configuration not stated), the Potency entry in test [1], in [3], in test [5], in test [6], in [8] and in [9] was “inactive” each time. The Potency result (in test [14]; in test [11]; with Papain (Carica papaya); in test [15]) was “inactive” throughout. The result in [2], in test [4], in test [16] and in [7] was inactive. In addition, the Potency in [10] is 6.92 µM (active) and 8.49 µM (active).
On to `CN/C(=C\[N+](=O)[O-])NCCSCc1ccc(CN(C)C)o1`, for which the Potency result in test [1], in test [3], in [5], in test [6], in [8] and in test [14] was “inactive” each time. Further, the Potency entry in test [11] and in test [15] was “inactive” throughout. For the same compound, the compound was called inactive in test [2], in test [4], in test [16] and in test [7]. Besides, the Potency in test [10] was 15.5 µM (active).
Consider `C[n+]1cc2c3c(ccc2c2ccc4cc5c(cc4c21)OCO5)OCO3`, for which the Potency in [1] is 1.78 µM (active); in test [8], 14.1 µM (active); in [10], 6.74 µM (active); in test [15] it was 0.58 µM (active). Further, the result in test [2], in test [4], in test [18] and in [7] was inactive. In addition, the Potency entry (in [3]; in [9]; with Papain (Carica papaya)) was “inactive” each time.
Take `OCCN1CCN(CC/C=C2/c3ccccc3Sc3ccc(C(F)(F)F)cc32)CC1`: the Potency entry in [1], in test [3], in test [5], in [6], in test [8] and in test [9] was “inactive” each time. The Potency result with Papain (Carica papaya) is “inactive”. Further, the call in [2], in [4] and in test [7] was inactive. Moreover, the Potency in [10] was 6.92 µM (active); in [15] it was 15 µM (active).
In the case of `c1cnc(N2CCN(Cc3ccc4c(c3)OCO4)CC2)nc1`, the Potency result (in test [1]; in test [5]; in test [6]; in [8]; in test [9]; with Papain (Carica papaya)) was “inactive” in each case. Also, the Potency result in [15] is “inactive”. The result in test [2], in test [4] and in [7] was inactive. The Potency in test [10] is 0.871 µM (active); in test [11], 11 µM (active).
